# Test results from PMC11062922 (Nature Chemical Biology, 2023).
# Test system: LCK
# Parameters: species or system human, MV4-11 + K-562 + COLO205 + SK-N-BE2 + OVCAR-8
# Details: read-out: apparent Kd; compound concentrations:100 nM and 1000 nM (sheet 'Samples'); n = 1
row,Structure (SMILES),potency estimated from few doses [nM]
1,Cn1cc(-c2cnc(N)c3c(-c4ccc5c(c4)CCN5C(=O)Cc4ccccc4)csc23)cn1 [GSK2593074A],554
2,Cl.Cn1c(=O)c(Cc2ccc(F)cc2F)cc2cnc(NC3CCOCC3)nc21 [RO3308757-001],1220
3,CC(C)c1nc(-c2ccc(F)c(NS(=O)(=O)c3c(F)cccc3F)c2)c(-c2ccnc(Nc3ccc(N4CCOCC4)nc3)n2)s1 [GSK1804250A],342

# Test system: MAPK10
# Parameters: species or system human, MV4-11 + K-562 + COLO205 + SK-N-BE2 + OVCAR-8
# Details: read-out: apparent Kd; compound concentrations:100 nM and 1000 nM (sheet 'Samples'); n = 1
row,Structure (SMILES),potency estimated from few doses [nM]
1,Fc1ccc(-c2c(-c3ccncc3)[nH]c3nccnc23)cc1 [RO1155697-000],869
2,CNc1nccc(-c2c(-c3ccc(F)cc3)ncn2C2CCN(C)CC2)n1 [SB-222903],976
3,Cl.Cn1c(=O)c(Cc2ccc(F)cc2F)cc2cnc(NC3CCOCC3)nc21 [RO3308757-001],886
4,Nc1nc(N)c2nc(-c3ccccc3)[nH]c2n1 [SKF-12778],925

# Test system: MAPK9
# Parameters: species or system human, MV4-11 + K-562 + COLO205 + SK-N-BE2 + OVCAR-8
# Details: read-out: apparent Kd; compound concentrations:100 nM and 1000 nM (sheet 'Samples'); n = 1
row,Structure (SMILES),potency estimated from few doses [nM]
1,Fc1ccc(-c2c(-c3ccncc3)[nH]c3nccnc23)cc1 [RO1155697-000],368
2,CNc1nccc(-c2c(-c3ccc(F)cc3)ncn2C2CCN(C)CC2)n1 [SB-222903],462
3,Cl.Cn1c(=O)c(Cc2ccc(F)cc2F)cc2cnc(NC3CCOCC3)nc21 [RO3308757-001],1030
4,Nc1nc(N)c2nc(-c3ccccc3)[nH]c2n1 [SKF-12778],2000

# Test system: NLK
# Parameters: species or system human, MV4-11 + K-562 + COLO205 + SK-N-BE2 + OVCAR-8
# Details: read-out: apparent Kd; compound concentrations:100 nM and 1000 nM (sheet 'Samples'); n = 1
row,Structure (SMILES),potency estimated from few doses [nM]
1,N#Cc1cccc(Nc2nccc(-c3cnn4ncccc34)n2)c1 [GW778894X],1560
2,CNc1nccc(-c2c(-c3ccc(F)cc3)ncn2C2CCN(C)CC2)n1 [SB-222903],19.1
3,Nc1nc(N)c2nc(-c3ccccc3)[nH]c2n1 [SKF-12778],1660

# Test system: PLK4
# Parameters: species or system human, MV4-11 + K-562 + COLO205 + SK-N-BE2 + OVCAR-8
# Details: read-out: apparent Kd; compound concentrations:100 nM and 1000 nM (sheet 'Samples'); n = 1
row,Structure (SMILES),potency estimated from few doses [nM]
1,Cl.Cn1c(=O)c(Cc2ccc(F)cc2F)cc2cnc(NC3CCOCC3)nc21 [RO3308757-001],963
2,COc1cc2ncn(-c3cc(OCCCc4ccccc4)c(C(N)=O)s3)c2cc1OC [GSK205189A],1240
3,CC(C)c1nc(-c2ccc(F)c(NS(=O)(=O)c3c(F)cccc3F)c2)c(-c2ccnc(Nc3ccc(N4CCOCC4)nc3)n2)s1 [GSK1804250A],403

# Molecular target: Q6ZSR9 (human, UniProt Q6ZSR9)
# Parameters: species or system MV4-11 + K-562 + COLO205 + SK-N-BE2 + OVCAR-8
# Details: read-out: apparent Kd; compound concentrations:100 nM and 1000 nM (sheet 'Samples'); n = 1
# Sequence of Q6ZSR9 (Q6ZSR9 whole entry, looked up): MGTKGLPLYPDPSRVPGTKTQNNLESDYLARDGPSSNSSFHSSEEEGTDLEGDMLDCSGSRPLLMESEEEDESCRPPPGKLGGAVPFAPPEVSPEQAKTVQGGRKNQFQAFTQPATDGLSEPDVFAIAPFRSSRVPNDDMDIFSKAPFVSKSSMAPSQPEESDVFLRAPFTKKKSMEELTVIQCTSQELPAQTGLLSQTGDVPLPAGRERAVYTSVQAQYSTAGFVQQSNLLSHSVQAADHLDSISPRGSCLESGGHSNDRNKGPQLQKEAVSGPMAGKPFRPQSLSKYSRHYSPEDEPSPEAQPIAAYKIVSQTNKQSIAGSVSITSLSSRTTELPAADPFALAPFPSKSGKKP
row,Structure (SMILES),potency estimated from few doses [nM]
1,COc1cc2ncn(-c3cc(OCc4cccs4)c(C(N)=O)s3)c2cc1OC [GSK312948A],2250
2,Cl.Cn1c(=O)c(Cc2ccc(F)cc2F)cc2cnc(NC3CCOCC3)nc21 [RO3308757-001],1840
3,COc1cc2ncn(-c3cc(OCCCc4ccccc4)c(C(N)=O)s3)c2cc1OC [GSK205189A],1480

# Test system: RIOK2
# Parameters: species or system human, MV4-11 + K-562 + COLO205 + SK-N-BE2 + OVCAR-8
# Details: read-out: apparent Kd; compound concentrations:100 nM and 1000 nM (sheet 'Samples'); n = 1
row,Structure (SMILES),potency estimated from few doses [nM]
1,N#Cc1cccc(Nc2nccc(-c3cnn4ncccc34)n2)c1 [GW778894X],75.3
2,Nc1nc(N)c2nc(-c3ccccc3)[nH]c2n1 [SKF-12778],1620
3,O=S(=O)(c1ccc(-c2ccnc3[nH]ccc23)cc1)N1CCCC1 [GSK846226A],2220
4,COc1cc(/C=N/Nc2ncnc3[nH]ncc23)ccc1O [GW578748X],1600

# Test system: RIPK2
# Parameters: species or system human, MV4-11 + K-562 + COLO205 + SK-N-BE2 + OVCAR-8
# Details: read-out: apparent Kd; compound concentrations:100 nM and 1000 nM (sheet 'Samples'); n = 1
row,Structure (SMILES),potency estimated from few doses [nM]
1,Cn1cc(-c2cnc(N)c3c(-c4ccc5c(c4)CCN5C(=O)Cc4ccccc4)csc23)cn1 [GSK2593074A],120
2,Fc1ccc(-c2c(-c3ccncc3)[nH]c3nccnc23)cc1 [RO1155697-000],828
3,CNc1nccc(-c2c(-c3ccc(F)cc3)ncn2C2CCN(C)CC2)n1 [SB-222903],433
4,CC(=O)c1c(-c2ccncc2)[nH]c(-c2ccncc2)c1C [GW493036X],1000

# Test system: TNK1
# Parameters: species or system human, MV4-11 + K-562 + COLO205 + SK-N-BE2 + OVCAR-8
# Details: read-out: apparent Kd; compound concentrations:100 nM and 1000 nM (sheet 'Samples'); n = 1
row,Structure (SMILES),potency estimated from few doses [nM]
1,Cl.Cn1c(=O)c(Cc2ccc(F)cc2F)cc2cnc(NC3CCOCC3)nc21 [RO3308757-001],177
2,COc1cc2ncn(-c3cc(OCCCc4ccccc4)c(C(N)=O)s3)c2cc1OC [GSK205189A],42.3
3,CC(C)c1nc(-c2ccc(F)c(NS(=O)(=O)c3c(F)cccc3F)c2)c(-c2ccnc(Nc3ccc(N4CCOCC4)nc3)n2)s1 [GSK1804250A],328

# Test system: TNK2
# Parameters: species or system human, MV4-11 + K-562 + COLO205 + SK-N-BE2 + OVCAR-8
# Details: read-out: apparent Kd; compound concentrations:100 nM and 1000 nM (sheet 'Samples'); n = 1
row,Structure (SMILES),potency estimated from few doses [nM]
1,Cl.Cn1c(=O)c(Cc2ccc(F)cc2F)cc2cnc(NC3CCOCC3)nc21 [RO3308757-001],230
2,COc1cc2ncn(-c3cc(OCCCc4ccccc4)c(C(N)=O)s3)c2cc1OC [GSK205189A],48.2
3,CC(C)c1nc(-c2ccc(F)c(NS(=O)(=O)c3c(F)cccc3F)c2)c(-c2ccnc(Nc3ccc(N4CCOCC4)nc3)n2)s1 [GSK1804250A],232

# Test system: YES1
# Parameters: species or system human, MV4-11 + K-562 + COLO205 + SK-N-BE2 + OVCAR-8
# Details: read-out: apparent Kd; compound concentrations:100 nM and 1000 nM (sheet 'Samples'); n = 1
row,Structure (SMILES),potency estimated from few doses [nM]
1,Cl.Cn1c(=O)c(Cc2ccc(F)cc2F)cc2cnc(NC3CCOCC3)nc21 [RO3308757-001],805
2,Nc1nc(N)c2nc(-c3ccccc3)[nH]c2n1 [SKF-12778],1040
3,CC(C)c1nc(-c2ccc(F)c(NS(=O)(=O)c3c(F)cccc3F)c2)c(-c2ccnc(Nc3ccc(N4CCOCC4)nc3)n2)s1 [GSK1804250A],679
